# Data as given in PubChem BioAssay (EPA / NIEHS).
# Records with an inconclusive call do not appear. Active and inactive are the calls of the source. Rule for the calls: active = hit-call score of the fitted dose curve at least 0.9, where 1 is the maximum; inconclusive = response in the unintended direction; inactive = score below 0.9.
# Assay: ACEA_ER_AUC_viability: ACEA Biosciences xCELLigence Real-Time Cell Analysis on Estrogen Receptor Agonism for Viability (AID 2283782);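 note: continuous compound exposure with impedance area under curve over 80 h; hit means loss of impedance signal meaning reduced cell growth or viability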
# Procedure, shortened: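 T-47D human breast cells in phenol red-free RPMI1640 with 10% charcoal-stripped FBS were dosed with an 8-point 1:4 dilution series from 100 uM top final concentration, in duplicate. Impedance-based growth was followed for 80 h; AUC analysed versus DMSO.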
SMILES,AC50,outcome
OCC(F)(F)C(F)(F)C(F)(F)C(F)(F)C(F)(F)C(F)(F)C(F)(F)C(F)(F)CO,75 µM (active),
COC(=O)c1ccc(C=O)cc1,,inactive
CC(O)C#CC(C)O (configuration not stated),26.7 µM (active),
CCc1cc(Cc2cc(CC)c(N)c(CC)c2)cc(CC)c1N,68.3 µM (active),
CC(C)=CCCC(C)O (configuration not stated),,inactive
CCn1c2ccccc2c2ccccc21,66.3 µM (active),
O=C1c2c(O)ccc(Nc3ccc(CCO)cc3)c2C(=O)c2c([N+](=O)[O-])ccc(O)c21,88.8 µM (active),
OCC(O)CC(F)(F)C(F)(F)C(F)(F)C(F)(F)C(F)(F)C(F)(F)C(F)(F)C(F)(F)F (configuration not stated),,inactive
CN1CN(C)CN(C)C1,,inactive
O=C1OC(=O)c2ccc3c4c(ccc1c24)C(=O)OC3=O,,inactive
CCc1ccc(C)nc1,,inactive
Brc1ccccn1,,inactive
CC(=O)C=O,,inactive
NC(=O)C(F)(F)C(F)(F)C(F)(F)C(F)F,,inactive
CC1=CCC(=O)O1,,inactive
CC(C)(C)C(=O)C1C(=O)c2ccccc2C1=O,88.2 µM (active),
CCCC(=O)OCC(COC(=O)CCC)OC(=O)CCC,,inactive
CO[Si](C)(CCC(F)(F)C(F)(F)C(F)(F)C(F)(F)C(F)(F)C(F)(F)F)OC,,inactive
O=S(=O)(OCC(F)(F)F)C(F)(F)C(F)(F)C(F)(F)C(F)(F)F,,inactive

SMILES,AC50,outcome
CCOCOCC,,inactive
Nc1c(Br)cc([N+](=O)[O-])cc1Br,,inactive
CSc1ccc(Cl)cc1,,inactive
O=C(c1ccccc1)c1ccc(Cl)cc1,28.4 µM (active),
CCCCOC(=O)[C@H](C)O,,inactive
CC(C)CCCC(C)CCO (configuration not stated),,inactive
CCCCCCCCCCCC(=O)Cl,79.8 µM (active),
O=C=NCc1cccc(CN=C=O)c1,,inactive
CSc1ccc(O)cc1C,16.2 µM (active),
NCC(F)(F)C(F)(F)C(F)(F)C(F)(F)C(F)(F)C(F)(F)F,,inactive
OCC(F)(F)C(F)(F)C(F)(F)CO,,inactive
O=C=Nc1cccc2c(N=C=O)cccc12,,inactive
CCCCCC/C=C/CCCCCCCC(=O)O,50 µM (active),
Brc1nc2ccccc2s1,,inactive
CCC(C)CO (configuration not stated),74.7 µM (active),
O=S(=O)(O)CCC(F)(F)C(F)(F)C(F)(F)C(F)(F)C(F)(F)C(F)(F)C(F)(F)C(F)(F)F,,inactive
CCC/C=C/CO,,inactive
FC(F)(F)C(F)(F)C(F)(F)C(F)(F)C(F)(F)C(F)(F)CC[Si](Cl)(Cl)Cl,,inactive
